# Bioassay records as filed in PubChem.
# Most compounds without a hit are left out; they make up all but 12% or so of the library.
# HP1b binding inh = inhibitors of HP1-beta chromodomain binding to methylated histone tails. AlphaScreen HP1-beta / biotin-H3K9me3 peptide binding. Potency, µM (top dose mostly 114 µM), inactives show at the highest dose activity change, negative = inhibition, actives largely listed as inhibitors. 390,000 tested, 0.56% active; also: nearly all actives have a fitted effect of over 70% in size
# Target sequence (P83916 whole entry, looked up): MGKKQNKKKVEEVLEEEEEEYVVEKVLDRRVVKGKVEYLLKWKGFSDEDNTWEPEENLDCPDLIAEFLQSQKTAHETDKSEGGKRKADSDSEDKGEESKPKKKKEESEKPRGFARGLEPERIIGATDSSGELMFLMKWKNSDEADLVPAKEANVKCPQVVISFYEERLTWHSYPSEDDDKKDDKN
#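 Compound inhibition of the preformed complex between 50 nM HP1-beta and 50 nM biotinylated H3K9me3 peptide was read by AlphaScreen. Buffer was PBS pH 7.4 with 0.01% Tween-20. Incubations ran 30 min at room temperature, with 10 ug/mL donor/acceptor beads.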
# JMJD2A Tudor = blocks the human JMJD2A Tudor domain. O75164. AlphaScreen JMJD2A-Tudor / H3K4me3 peptide binding. Potency, µM (highest dose often 114 µM), for inactives: at the top dose activity change, negative = inhibition, usual class: inhibitors. 390,000 tested, 4.4% active; also: % is scaled to controls: 0 for no effect and ±100 for the full control effect; nearly all actives have a fitted effect of over 50% in size
# BAZ2B block = inhibitors of human BAZ2B bromodomain; 360,000 tested, 4.4% active; AlphaScreen BAZ2B-H3K14Ac peptide displacement; Q9UIF8; AID 504333; Potency, µM (top dose mostly 114 µM), without a hit: top-dose activity change, negative = inhibition, hits mostly inhibitors; also: % is scaled to controls: 0 for no effect and ±100 for the full control effect; nearly all actives have a fitted effect of over 60% in size
#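 BAZ2B (50 nM) with biotin-H3(5-23)K14Ac peptide (50 nM) in PBS pH 7.4, 0.01% Tween-20, preformed 30 min, then compound 30 min at room temperature; top concentration 110uM. AlphaScreen streptavidin donor/nickel chelate acceptor beads (10 ug/mL final), 20 min dark, signal read.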
# G9a block = G9a (human) methyltransferase inhibition | Q96KQ7 | G9a H3K9 monomethylation, AlphaScreen, 2 h | Potency, µM (top dose mostly 102 µM), for the others: at the highest dose activity, negative = inhibition, most hits filed as inhibitors | 350,000 tested, 8.8% active | AID 504332; also: % is scaled to controls: 0 for no effect and ±100 for the full control effect; nearly all actives have a fitted effect of over 75% in size
# Target sequence (Q96KQ7 913-1193 limits assumed): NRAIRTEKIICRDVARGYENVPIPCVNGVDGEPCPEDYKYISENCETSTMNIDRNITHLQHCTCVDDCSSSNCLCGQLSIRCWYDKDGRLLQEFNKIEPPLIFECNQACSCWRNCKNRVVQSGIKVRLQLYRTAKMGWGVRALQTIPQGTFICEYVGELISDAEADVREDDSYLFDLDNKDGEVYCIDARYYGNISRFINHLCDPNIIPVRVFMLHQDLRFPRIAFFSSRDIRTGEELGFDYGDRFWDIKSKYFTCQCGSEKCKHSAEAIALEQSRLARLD
#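 G9a (20 nM) was preincubated 15 min with compound, then reacted 2 h at room temperature with 500 nM biotin-H3K9 peptide and 20 µM SAM. Monomethyl-H3K9 detected by AlphaScreen using anti-H3K9me1 antibody.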
# Sfp PPTase inh = Sfp phosphopantetheinyl transferase inhibition; Potency, µM, without a hit: largest response in the series, negative = inhibition, most hits filed as inhibitors; 310,000 tested, 3.5% active; AID 1490; Q9F4F7; Biochemical Sfp PPTase activity, qHTS;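 also: the enzyme is Sfp with the accession as filed and its product quenches rhodamine fluorescence; 0% = enzyme reaction without inhibitor and -100% = no enzyme wells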
#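 Fluorescence-quenching assay: 15 nM Sfp-PPTase preincubated 15 min at room temperature with compound, then 5 uM rhodamine-CoA and 12.5 uM BHQ-2-labelled YbbR peptide added. Fluorescence (ex 525/em 598 nm) read at start and after 30 min; difference gives rate.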
# * hit, by the source's call; u = inconclusive; x = no result shown; [ ] = dose if it differs, or a comment. Calls follow the shape of the dose curve; as a rule, active = well fitted curve in the direction sought with a large enough effect; inconclusive = small, poorly fitted or top-dose-only effect, or another doubt; inactive = no such curve, though single readings can be large; an effect the other way counts as inactive or inconclusive. Potency is read from the fitted curve at half-maximal effect.
SMILES,HP1b binding inh,JMJD2A Tudor,BAZ2B block,G9a block,Sfp PPTase inh
Cn1c2ccccc2c(=O)c2ccc(C#Cc3ccc(N)cc3)cc21,87.0%,23.1%,-26.2%,50.1µM*,-5.1%
O=C1SCCC1NS(=O)(=O)c1ccc([N+](=O)[O-])cc1 (stereo not drawn),2.5%,-16.1%,u,50.1µM*,14.3%
COc1ccc(/C=C2/SC(=S)N(n3c(C)ccc3C)C2=O)cc1,u,35.5µM*,10µM*,15.8µM*,-4.1%
CN(Cc1ccccc1)Cc1c(F)cccc1F,u,7.08µM*,56.2µM*,11.2µM*,-27.2%
CCN(c1ccccc1)S(=O)(=O)c1cc(C(=O)OC(C)C(=O)Nc2ccc3c(c2)OCCO3)ccc1C (stereo not drawn),-2.2%[57 µM],u,u,39.8µM*,17.1%
CC1=NNC(=O)c2ccccc2O1,26.5%,5.01µM*,50.1µM*,-137.3%[59 µM],u
O=C(CN1CCN(Cc2ccccc2Cl)C1=O)N1CCCCCC1,27.0%,-21.3%,-23.9%,-3.8%,17.5%
COc1ccc(C(=O)NCCCOC(=O)c2ccc(OC)cc2)cc1,29.8%,-15.2%,-2.6%,48.4%,11.9%
CCOc1ccc(-n2c(C)c(C(C)=O)c(C(C)=O)c2C)cc1,-9.6%,-16.5%,-29.4%,-18.4%[59 µM],14.9%
CS(=O)(=O)Oc1ccc2c(c1)O/C(=C\C=C\c1ccccc1)C2=O,2.9%,-25.5%,u,u,-21.8%
C=CCOc1ccc(CNC(C)(C)CO)cc1OC,10.6%,-8.8%,-28.0%,110.3%[59 µM],11.0%
COCCNC(C)C(=O)Nc1ccc(Br)cc1 (stereo not drawn),-34.8%,3.98µM*,50.1µM*,11.2µM*,-26.0%
O=c1c(N2CCc3ccccc3C2)csc2ccc(F)cc12,36.3%[57 µM],-17.3%,-16.7%,u,x
CCCCCCN1C(=O)C(O)=C(C(C)=O)C1c1ccc(Cl)cc1 (stereo not drawn),17.2%,-34.8%,u,-50.5%[12.7 µM],-7.3%
O=C(C[n+]1cccc2ccccc21)c1ccc(Cl)cc1,16.3%,-14.0%,-23.8%,u,7.0%
O=C(C[n+]1ccccc1)N/N=C/c1cc(Br)ccc1F,28.4%,u,70.8µM*,-2.7%[12.7 µM],x
Cc1c(-c2ccccc2)nc2ccccc2c1C(=O)OCC(=O)Nc1ncc(C(F)(F)F)cc1Cl,2.4%,-29.1%,-0.6%,u,-27.2%
COc1ccc(N(CC(=O)NCc2ccco2)C(=O)CCC(=O)Nc2ccccn2)cc1,25.0%,-12.3%,-17.4%,8.6%,18.0%
Cc1cc(C(=O)NC(C)CCC(C)C)c2ccccc2n1 (stereo not drawn),37.6%,-13.7%,10.7%,44.7µM*,7.3%
Cc1ccc(NC(=O)C2CCN(c3ncnc4c3nc3n4CCCCC3)CC2)nc1,6.5%,-20.2%,-18.9%,29.9%,14.4%
C=CC(=O)Nc1cccc(Oc2ccnc3[nH]ccc23)c1,u,79.4µM*,x,x,x
CCCCN1CCc2nc(N3CCN(c4ncccn4)CC3)ncc2C1,20.5%,79.4µM*,56.2µM*,17.8µM*,x
CCc1ccc(NC(=O)NNC(=O)CCc2ccccc2)cc1,39.2%,-2.8%,-2.4%,-1.3%,21.6%
Oc1ccc(NC(=S)Nc2ccc(O)cc2)cc1,31.4%,-19.3%,-7.5%,50.1µM*,44.7µM*
CCc1cccc(OCC(=O)Nc2ccc(S(=O)(=O)Nc3ccccn3)cc2)c1,35.1%,-13.8%,u,x,10.2%
SMILES,HP1b binding inh,JMJD2A Tudor,BAZ2B block,G9a block,Sfp PPTase inh
O=C(C1=C(O)C(=O)N(CCN2CCOCC2)C1c1ccc([N+](=O)[O-])cc1)c1cccs1 (stereo not drawn),22.8%,44.7µM*,-7.0%,u,-6.8%
CN(c1ccc(F)cc1)S(=O)(=O)c1ccc(Cl)c(C(=O)NCC2(N3CCOCC3)CCCCC2)c1,25.5%,-9.8%,x,x,x
CC(C)N1CCc2c(sc(NC(=O)c3ccc(S(=O)(=O)N4CCc5ccccc54)cc3)c2C(N)=O)C1,3.3%,u,u,17.8µM*,-31.9%
COC(=O)\C(C(C)=O)=C(/C=C/C=C/C=C/N(C)C)N(C)C,u,11.2µM*,17.8µM*,31.6µM*,-18.0%
COc1ccc(N(Cc2ccccc2)N=O)cc1,51.5%,26.9%,0.5%,39.8µM*,17.7%
Cc1ccc(C)c(NS(=O)(=O)c2ccc3oc(=O)c4ncn(C)c4c3c2)c1,-5.7%,-11.7%,-12.2%,-15.4%[59 µM],x
CCS(=O)(=O)Nc1cccc(C2=NN(S(=O)(=O)c3ccccc3)C(c3ccco3)C2)c1 (stereo not drawn),-22.2%,u,-29.8%,u,u
Cc1cccn2cc(COc3cccc([N+](=O)[O-])c3)nc12,22.3%,-18.9%,-2.6%,-8.7%,-1.0%
